Data reported in PubChem BioAssay (NCATS).
Inconclusive results are not listed. Values without a mark were called inactive. Calls of active or inactive are those of the source. The call rests on the fitted dose curve; in most records, active means well fitted cell-killing curve with a large enough effect; inconclusive means small, poorly fitted or top-dose-only effect, or effect the other way; inactive means flat fitted curve, though single readings scatter. Where a SMILES comes first, the peptide text is derived from it. [ ]: non-standard residue; d: D form. pGlu = O=C1CC[C@@H](C(=O)O)N1; Thz = O=C(O)[C@@H]1CSCN1

System: CAOV3
Assay: Primary qHTS to identify gynecologic anti-cancer compounds using libraries of approved drugs and bioactive compounds (AID 1345084); further: nearly all actives have a fitted effect of over 55% in size
Settings: Gynecologic cancer cell panel viability, ATPlite luminescence, 48 h; series mostly up to 57.5 µM; activity change, negative = cytotoxicity: at the top concentration
Source text: National Center for Advancing Translational Sciences [NCATS] Assay Overview: Chemotherapeutic drug responses vary from cancer to cancer and from patient to patient. These variations could be caused by a number of factors including patient genomic background, tumor mutations, tumor heterogeneity, and aspects of drug treatment. Chemotherapeutic drug resistance is also a common issue and can lead to ineffective treatment and patient death. Here we have profiled the cell killing effects of thousands of compounds to characterize the responses in three gynecological cancers, identify cancer-selective compounds, and understand the diversity of responses to these compounds from pan-cancer suppressors to single cell line selective compounds. In this assay, we screened a 7,914 compound drug library that included approved drug and bioactive compounds in six ovarian, three cervical, and […] placental cancer cell lines using the ATPlite assay for cell viability. […] The cervical cancer cell lines included HeLa, Ca Ski, and C-33 A. The placental cancer cell lines included JEG-3. HEK 293T cells were used as the control cell line to determine the selectivity index. ATPlite is a luminescence based assay reliant on the conversion of a luciferase substrate to light in the presence of ATP. As a cytotoxic compound will suppress growth and decrease the number of cells, the concentration of ATP will decrease, and less light signal will be detected in the well.
Assay Protocol Summary: 1,000 cells in 4 uL of media were dispensed into white, solid bottom 1536-well plates using a Multidrop Combi (Thermo Scientific). The Assay plates were incubated for 16 hours at 37 C with 5% CO2 in assay plates, followed by the addition of 23 nL of DMSO or drug dissolved in DMSO. Each compound was assayed in five concentrations (0.092, 0.46, 2.3, 11.5, and 57.5 uM), using the automated Wako 1536 Pin Tool workstation and incubated at 37 C with 5% CO2 48 hours. 4 uL of ATPlite, the ATP monitoring reagent, was then added to the each well of the assay plates using the Multidrop Combi reagent dispenser followed by incubation for 15 minutes at room temperature. The resulting luminescence was measured using the ViewLux plate reader.
On the % scale 0 is the no-effect control and ±100 the full control effect; potency means the concentration at half of the fitted maximal effect.

| Compound | activity change, negative = cytotoxicity | Potency |
| --- | --- | --- |
| O=C(O)CC1CC(c2ccccc2)=NO1 (stereo not given) | -2.51% [at 25.3 µM] |  |
| O=C(Nc1ccc(C(=O)O)c(O)c1)c1ccccc1 | -7.41% |  |
| Cc1c(C(=O)O)c(O)cc2c1C(=O)c1c(O)c([C@@H]3O[C@H](CO)[C@@H](O)[C@H](O)[C@H]3O)c(O)c(O)c1C2=O | -18.6% |  |
| CC(C)OC(=O)c1cc(C(=O)OC(C)C)cc([N+](=O)[O-])c1 | 3.87% [at 116 µM] |  |
| CCCCCCCCCCCC(=O)[O][Sn]([CH2]CCC)([CH2]CCC)[O]C(=O)CCCCCCCCCCC | -6.52% |  |
| CC1(C)[C@@H](O)CC[C@]2(C)[C@H]3C(=O)C=C4[C@@H]5C[C@@](C)(C(=O)O)CC[C@]5(C)CC[C@@]4(C)[C@]3(C)CC[C@@H]12 | 4.05% |  |
| CCC1C(=O)OCC1Cc1cncn1C (stereo not given) | 2.42% |  |
| CCCOC(=O)c1ccc(O)cc1 | -2.68% [at 116 µM] |  |
| O=C(CS)Nc1ccccc1 | -4.22% |  |
| COC(=O)C1=C(C)NC(C)=C(C(=O)OCC(C)C)C1c1ccccc1[N+](=O)[O-] (stereo not given) | -1.9% |  |
| O=C1CC[C@@H](C(=O)N2CSC[C@H]2C(=O)O)N1 ([pGlu]-[Thz]-OH) | 3.59% |  |
| O=C(/C=C/c1ccccc1)NCCO | -23.4% |  |
| C[N+]1(C)[C@@H]2CC(OC(=O)[C@H](CO)c3ccccc3)C[C@H]1[C@@H]1O[C@@H]12 (stereo not given in full) | 24.4% |  |
| Cc1cc(O)c2ccccc2c1O | 13.7% |  |
| O=C(O)/C=C\C(=O)O | 12.9% |  |
| S=c1[nH]c2ccccc2s1 | 3.16% [at 116 µM] |  |
| CN(C)CCn1nnnc1SCC1=C(C(=O)O)N2C(=O)[C@@H](NC(=O)Cc3csc(N)n3)[C@H]2SC1 | -5.49% |  |
| Nc1c(CC(=O)O)cccc1C(=O)c1ccc(Br)cc1 | 0.86% |  |
| CC(C(=O)O)c1ccc2c(c1)[nH]c1ccc(Cl)cc12 (stereo not given) | 14.2% |  |
| CCCCCCCCCCCCOCCO | -0.376% |  |

| Compound | activity change, negative = cytotoxicity | Potency |
| --- | --- | --- |
| CC(=O)c1ccc(OCC(=O)N2CCCCC2)cc1 | 10.6% |  |
| NS(=O)(=O)c1ccc(-n2nc(C(F)(F)F)cc2-c2ccc(Cl)cc2)cc1 | -5.6% |  |
| O=[N+]([O-])c1ccc(CNc2nc(NCc3cccc(C(F)(F)F)c3)nc3nc[nH]c23)cc1 | 13.2% |  |
| O=C1CN(/N=C/c2ccc([N+](=O)[O-])o2)C(=O)N1 | -8% |  |
| CC(C)(C)c1nnc(NS(=O)(=O)c2ccc(N)cc2)s1 | 7.23% |  |
| CCCC(=O)OC[C@@H](OC(=O)CCC)[C@@H](OC(=O)CCC)[C@H](Cn1c2nc(=O)[nH]c(=O)c-2nc2cc(C)c(C)cc21)OC(=O)CCC | -14.2% |  |
| CN1CCN(c2cc3c(nn2)Oc2ccccc2N3C)CC1 | -12.3% [at 25.3 µM] |  |
| CC1(C)S[C@@H]2[C@H](NC(=O)[C@H](N)c3ccccc3)C(=O)N2[C@H]1C(=O)O | -8.24% |  |
| Oc1c(Br)cc(Br)c2cccnc12 | -3.57% |  |
| CCCCCCCCCCCCCCCC(=O)OC(C)C | 10.7% |  |
| CC(=O)O[C@H]1C[C@@]2(C)[C@@H](C[C@@H](O)[C@H]3[C@@]4(C)CC[C@@H](O)[C@@H](C)[C@@H]4CC[C@@]32C)/C1=C(\CCC=C(C)C)C(=O)O | 5.69% |  |
| C=CCCCCCCCCC(=O)O | 3.68% |  |
| COC(=O)C1=C(C)NC(C)=C(C(=O)OCC(C)=O)C1c1ccccc1[N+](=O)[O-] (stereo not given) | -1.11% |  |
| O=C(O)c1cc(O)c(O)c(O)c1 | 3.18% |  |
| COC(=O)C1=C(C)NC(C)=C(C(=O)OC)C1c1cccc(NC(=O)NCCCN2CCC(c3cccc(OC)c3)CC2)c1 |  | 22.4 µM (active) |
| CC(N)C(=O)OC(C)(C)Cc1ccc(Cl)cc1 (stereo not given) | -7.06% |  |
| CN1[C@@H]2CC[C@H]1CC(OC(=O)C(CO)c1ccccc1)C2 (stereo not given in full) | 9.15% |  |
| C#CC1(O)CC[C@H]2[C@@H]3CCC4=CCCC[C@@H]4[C@H]3CC[C@@]21C (stereo not given in full) | -6.8% |  |
| C#C[C@]1(O)CC[C@H]2[C@@H]3CCc4cc(O)ccc4[C@H]3CC[C@@]21C | -22% |  |
| COc1cc2c3cc1Oc1cc(ccc1O)C[C@@H]1c4c(cc(OC)c(O)c4Oc4ccc(cc4)C[C@@H]3N(C)CC2)CC[N+]1(C)C | -5.19% |  |
